For some assays here: Results with a measured potency or affinity are listed apart. Calls of active or inactive are those of the source. Unless noted, cut-off not given; nearly all actives show IC50 up to about 0.98 µM.

Tested on in the first assay: not listed separately
Nature of the assay: inhibition of 3D7 malaria parasite growth – strain 3D7 (AID 2306; call rule not given here;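 further: 0% = DMSO wells and 100% = chloroquine plus artemisinin control wells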). To be noted: P. falciparum 3D7 erythrocytic growth, LDH absorbance, 72 h; at 2 µM; hits give high values.
Consider `Cc1ccc2[nH]c(C)c(Br)c(=O)c2c1`, for which the growth inhibition was 95% (active).
Still for that read-out and setting: the result for `NC(=O)c1cccc(CNCc2ccc(-c3cccc(-c4nc5ccccc5[nH]4)c3)cc2)c1` reads 101% (active); that for `O=C(Nc1cc2cc(-c3ccc(CN4CCCCC4)cc3)ccc2n2cnnc12)NC1CCCC1`, 100% (active); that for `CN1CCC(NCc2ccc(-c3ccc(Cl)cc3)cc2)CC1`, 99% (active).
Same read-out and setting: the value for `CCCNc1ccc2nccc(CCN3CCC(NCc4ccc5c(n4)NC(=O)CS5)CC3)c2n1` was 103% (active).
Same read-out and setting: the result for `COc1cc2c(C3CCN(CC4CCN(C(=O)/C=C/c5ccc(Cl)c(Cl)c5)CC4)CC3)c[nH]c2cn1` reads 101% (active); that for `COc1cccc(CNC[C@@H](O)[C@H](Cc2ccccc2)NC(=O)c2cc(NC(C)C)cc(N3CCCCS3(=O)=O)c2)c1`, 89% (active).
As for `COc1ccc(NC(=O)/C=C/c2ccccc2Cl)cc1OCCN1CCC(N2CCCC2)CC1`, the growth inhibition was 102% (active).
Still for that read-out and setting: the result for `Clc1ncnc2scc(-c3ccc(Br)cc3)c12` reads 95% (active).
For `Cc1cccc(Nc2nc(C)cc(N3CCCN(CC4CCCCC4)CC3)n2)c1`, the growth inhibition is 83% (active).
The same measure, in the same setting: the value for `O=C(Nc1ccc2c(c1)OCO2)c1cc(-c2cccnc2)cnc1NCc1ccc2c(c1)OCO2` was 87% (active); that for `Cc1ccnc(NC(c2cccc(Cl)c2Cl)c2ccc3cccnc3c2O)c1` (stereo not given) was 86% (active).
On the same count and under the same terms, the value for `O=C(Nc1cccc(CN2CCCN(Cc3ccc(O)cc3)CC2)c1)c1cc(F)cc(F)c1` was 100% (active); that for `NC1=NC(c2ccccc2)(c2ccccc2)C(=O)N1Cc1ccc(-c2cccnc2)cc1` was 99% (active).
Same read-out and setting: the value for `CN1CCN(c2cccc(Nc3nccc(NCC(O)c4ccccc4)n3)c2)CC1` (stereo not given) was 101% (active); that for `CCC(C)(C)c1ccc(N2C(N)=NC(N)=NC2(C)C)cc1` was 91% (active).
In the case of `CC(CNC(=O)C(c1cc2ccccc2o1)N1CCN(C(c2ccccc2)c2ccccc2)CC1)c1ccccc1` (stereo not given), the growth inhibition is 99% (active).
On the same count and under the same terms, the result for `Cn1cnc(CCNC(=O)c2ccc(-c3ccc(-c4nc5ccc(C(F)(F)F)cc5[nH]4)s3)cc2)c1` reads 102% (active); that for `CN1CCN(c2cc(-c3cccnc3)nc(-c3ccncc3)n2)CC1`, 100% (active).
The same measure, in the same setting: the value for `COc1ccc2nccc([C@@H](O)CN3CC[C@H](NCc4ccc5c(n4)NC(=O)CS5)[C@H](F)C3)c2c1` was 89% (active); that for `c1ccc(-c2cc(NCCNc3cc(-c4ccccc4)nc4ccccc34)c3ccccc3n2)cc1` was 99% (active).
Still for that read-out and setting: the result for `NC1=NC2(CCCCC2)N(OCC2CCCCC2)C(N)=N1` reads 96% (active).
As for `O=C(Nc1ccc(OC2CCN(Cc3ccc(F)cc3)CC2)c(Cl)c1)c1ccoc1`, the growth inhibition was 89% (active).
On the same count and under the same terms, the result for `O=S(=O)(Nc1cccc(CCN2CCC(N3CCCCC3)CC2)c1)c1cccc(C(F)(F)F)c1` reads 101% (active).
Still for that read-out and setting: the value for `Cc1c(C(=O)N2CCCC(C(F)(F)F)C2)sc2cccc(F)c12` (stereo not given) was 99% (active); that for `CC(C)[C@H](NC(=O)c1ccc(O)c(-c2ccc(Cl)c(Cl)c2)c1)C(=O)NC1CCCCCC1` was 99% (active).
Take `Cc1ccc(NC(=O)c2ccc3ncccc3c2)cc1OC1CCN(Cc2ccco2)C1` (stereo not given): the growth inhibition was 86% (active).
Take `CCCCCN1CCCC(CNS(=O)(=O)c2ccc(C(=O)Nc3ccc(C(F)(F)F)cc3)cc2)C1` (stereo not given): the growth inhibition was 94% (active).
The same measure, in the same setting: the value for `Cn1cncc1C(=O)Nc1cccc(-c2ccc(-c3nc4ccccc4[nH]3)s2)c1` was 102% (active); that for `CCCCOc1ccc(N2C(N)=NC(N)=NC2(C)C)cc1` was 97% (active); that for `COc1ccc(NC(=O)Nc2cccc(-c3cccc(-c4nc5c(C)cccc5[nH]4)c3)c2)cc1` was 101% (active).
Turning to `O=C(Nc1cccc(-c2ccc(-c3nc4ccc(C(F)(F)F)cc4[nH]3)s2)c1)c1cnc[nH]1`, the growth inhibition was 89% (active).
On the same count and under the same terms, the result for `COc1cccc2cc(C(=O)N[C@@H](CC(C)C)C(=O)N[C@H](/C=N/N3C(=O)CN(Cc4ccccc4)C3=O)CCc3ccccc3)oc12` reads 85% (active); that for `CCOc1ccc(-c2nc(NC(=O)Cc3cccc(OC)c3)sc2C)cc1`, 97% (active); that for `Cc1ccc(C2CC(c3cccs3)=NN2C(=O)c2ccc(Br)o2)cc1` (stereo not given), 99% (active).
Same read-out and setting: the result for `CNc1ccc(CNCc2ccc(-c3ccc(-c4nc5ccc(C(F)(F)F)cc5[nH]4)s3)cc2)cc1` reads 102% (active); that for `Cc1ccc([N+](=O)[O-])cc1NC(=O)N(CC(O)c1ccccc1)C1CCCCC1` (stereo not given), 100% (active); that for `COc1ccc(CCN(C)CCOc2ccc(NC(=O)c3cc(SC)cc4c(=O)c5ccccc5[nH]c34)cc2)cc1OC`, 87% (active).
Regarding `CC(C)C(C(=O)Nc1ccc(S(=O)(=O)N(C)C)cc1)c1ccc(Cl)cc1` (stereo not given), the growth inhibition was 100% (active).
Still for that read-out and setting: the result for `NC(=O)c1ccc(C(=O)Nc2cccc(-c3ccc(-c4nc5ccc(C(F)(F)F)cc5[nH]4)cc3)c2)cc1` reads 100% (active).

In a further assay the target is Calcium-dependent protein kinase 1 (Plasmodium falciparum (isolate 3D7)) (UniProt P62344). Nature of the assay: PfCDPK1 kinase inhibitors, biochemical, TCAMS library (AID 1159585).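 Further: inhibitors leave more ATP so luminescence rises with inhibition.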 To be noted: recombinant PfCDPK1, Kinase-Glo ATP depletion luminescence.
Sequence of Calcium-dependent protein kinase 1 (Plasmodium falciparum (isolate 3D7)) (P62344 whole entry, looked up): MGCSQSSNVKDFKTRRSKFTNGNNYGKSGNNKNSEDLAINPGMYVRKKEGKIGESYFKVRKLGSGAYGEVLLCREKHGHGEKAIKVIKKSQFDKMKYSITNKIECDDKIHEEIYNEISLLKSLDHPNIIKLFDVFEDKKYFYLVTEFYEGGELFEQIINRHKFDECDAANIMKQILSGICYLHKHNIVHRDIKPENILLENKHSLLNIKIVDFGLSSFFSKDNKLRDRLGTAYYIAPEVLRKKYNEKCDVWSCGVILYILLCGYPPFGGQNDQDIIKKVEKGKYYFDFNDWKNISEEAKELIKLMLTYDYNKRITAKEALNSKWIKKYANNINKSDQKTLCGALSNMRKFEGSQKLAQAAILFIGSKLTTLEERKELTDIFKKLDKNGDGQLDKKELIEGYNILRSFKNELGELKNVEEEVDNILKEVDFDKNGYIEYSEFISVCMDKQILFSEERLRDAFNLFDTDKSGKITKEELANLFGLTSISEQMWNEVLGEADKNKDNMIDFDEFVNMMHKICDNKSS
For the molecule `Cc1ccc2[nH]c(C)c(Br)c(=O)c2c1`, the outcome was inactive.
Still for that read-out and setting: the result for `NC(=O)c1cccc(CNCc2ccc(-c3cccc(-c4nc5ccccc5[nH]4)c3)cc2)c1` reads “inactive”; that for `O=C(Nc1cc2cc(-c3ccc(CN4CCCCC4)cc3)ccc2n2cnnc12)NC1CCCC1`, “inactive”; that for `CN1CCC(NCc2ccc(-c3ccc(Cl)cc3)cc2)CC1`, “inactive”.
Still for that read-out and setting: the value for `CCCNc1ccc2nccc(CCN3CCC(NCc4ccc5c(n4)NC(=O)CS5)CC3)c2n1` was “inactive”; that for `COc1cc2c(C3CCN(CC4CCN(C(=O)/C=C/c5ccc(Cl)c(Cl)c5)CC4)CC3)c[nH]c2cn1` was “inactive”; that for `COc1cccc(CNC[C@@H](O)[C@H](Cc2ccccc2)NC(=O)c2cc(NC(C)C)cc(N3CCCCS3(=O)=O)c2)c1` was “inactive”.
Take `COc1ccc(NC(=O)/C=C/c2ccccc2Cl)cc1OCCN1CCC(N2CCCC2)CC1`: the result was inactive.
Same read-out and setting: the result for `Clc1ncnc2scc(-c3ccc(Br)cc3)c12` reads “inactive”; that for `Cc1cccc(Nc2nc(C)cc(N3CCCN(CC4CCCCC4)CC3)n2)c1`, “inactive”.
With `O=C(Nc1ccc2c(c1)OCO2)c1cc(-c2cccnc2)cnc1NCc1ccc2c(c1)OCO2`, the outcome was inactive.
The same measure, in the same setting: the value for `Cc1ccnc(NC(c2cccc(Cl)c2Cl)c2ccc3cccnc3c2O)c1` (stereo not given) was “inactive”.
Still for that read-out and setting: the result for `O=C(Nc1cccc(CN2CCCN(Cc3ccc(O)cc3)CC2)c1)c1cc(F)cc(F)c1` reads “inactive”.
On the same count and under the same terms, the value for `NC1=NC(c2ccccc2)(c2ccccc2)C(=O)N1Cc1ccc(-c2cccnc2)cc1` was “inactive”; that for `CN1CCN(c2cccc(Nc3nccc(NCC(O)c4ccccc4)n3)c2)CC1` (stereo not given) was “inactive”.
Consider `CCC(C)(C)c1ccc(N2C(N)=NC(N)=NC2(C)C)cc1`, for which the outcome was inactive.
On the same count and under the same terms, the value for `CC(CNC(=O)C(c1cc2ccccc2o1)N1CCN(C(c2ccccc2)c2ccccc2)CC1)c1ccccc1` (stereo not given) was “inactive”; that for `Cn1cnc(CCNC(=O)c2ccc(-c3ccc(-c4nc5ccc(C(F)(F)F)cc5[nH]4)s3)cc2)c1` was “inactive”; that for `CN1CCN(c2cc(-c3cccnc3)nc(-c3ccncc3)n2)CC1` was “inactive”.
The same measure, in the same setting: the value for `COc1ccc2nccc([C@@H](O)CN3CC[C@H](NCc4ccc5c(n4)NC(=O)CS5)[C@H](F)C3)c2c1` was “inactive”.
Still for that read-out and setting: the result for `c1ccc(-c2cc(NCCNc3cc(-c4ccccc4)nc4ccccc34)c3ccccc3n2)cc1` reads “inactive”; that for `NC1=NC2(CCCCC2)N(OCC2CCCCC2)C(N)=N1`, “inactive”.
`O=C(Nc1ccc(OC2CCN(Cc3ccc(F)cc3)CC2)c(Cl)c1)c1ccoc1`: the outcome was inactive.
Consider `O=S(=O)(Nc1cccc(CCN2CCC(N3CCCCC3)CC2)c1)c1cccc(C(F)(F)F)c1`, for which the outcome was inactive.
`Cc1c(C(=O)N2CCCC(C(F)(F)F)C2)sc2cccc(F)c12` (stereo not given): the result was inactive.
Same read-out and setting: the result for `CC(C)[C@H](NC(=O)c1ccc(O)c(-c2ccc(Cl)c(Cl)c2)c1)C(=O)NC1CCCCCC1` reads “inactive”.
`Cc1ccc(NC(=O)c2ccc3ncccc3c2)cc1OC1CCN(Cc2ccco2)C1` (stereo not given): the outcome was inactive.
The same measure, in the same setting: the result for `CCCCCN1CCCC(CNS(=O)(=O)c2ccc(C(=O)Nc3ccc(C(F)(F)F)cc3)cc2)C1` (stereo not given) reads “inactive”.
Still for that read-out and setting: the value for `Cn1cncc1C(=O)Nc1cccc(-c2ccc(-c3nc4ccccc4[nH]3)s2)c1` was “inactive”.
Still for that read-out and setting: the value for `CCCCOc1ccc(N2C(N)=NC(N)=NC2(C)C)cc1` was “inactive”; that for `COc1ccc(NC(=O)Nc2cccc(-c3cccc(-c4nc5c(C)cccc5[nH]4)c3)c2)cc1` was “inactive”; that for `O=C(Nc1cccc(-c2ccc(-c3nc4ccc(C(F)(F)F)cc4[nH]3)s2)c1)c1cnc[nH]1` was “inactive”.
On to `COc1cccc2cc(C(=O)N[C@@H](CC(C)C)C(=O)N[C@H](/C=N/N3C(=O)CN(Cc4ccccc4)C3=O)CCc3ccccc3)oc12`, for which the outcome was inactive.
The same measure, in the same setting: the result for `CCOc1ccc(-c2nc(NC(=O)Cc3cccc(OC)c3)sc2C)cc1` reads “inactive”; that for `Cc1ccc(C2CC(c3cccs3)=NN2C(=O)c2ccc(Br)o2)cc1` (stereo not given), “inactive”; that for `CNc1ccc(CNCc2ccc(-c3ccc(-c4nc5ccc(C(F)(F)F)cc5[nH]4)s3)cc2)cc1`, “inactive”.
Same read-out and setting: the value for `Cc1ccc([N+](=O)[O-])cc1NC(=O)N(CC(O)c1ccccc1)C1CCCCC1` (stereo not given) was “inactive”; that for `COc1ccc(CCN(C)CCOc2ccc(NC(=O)c3cc(SC)cc4c(=O)c5ccccc5[nH]c34)cc2)cc1OC` was “inactive”.
Same read-out and setting: the value for `CC(C)C(C(=O)Nc1ccc(S(=O)(=O)N(C)C)cc1)c1ccc(Cl)cc1` (stereo not given) was “inactive”.
As to `NC(=O)c1ccc(C(=O)Nc2cccc(-c3ccc(-c4nc5ccc(C(F)(F)F)cc5[nH]4)cc3)c2)cc1`, the outcome was inactive.

For the origin of these results see PubChem BioAssay.
